Assay outcomes (PubChem)
Shown are actives, neighbours in structure and some others; about 21% of the full set was active somewhere.
Pf growth 48h: Primary qHTS for delayed death inhibitors of the malarial parasite plastid, 48 hour incubation | P. falciparum luciferase growth in erythrocytes, 48 h | Potency, µM (doses to about 28.7 µM), for the others: at the top dose activity change, negative = inhibition, hits mostly inhibitors | 5.9% of 310,000 active; also: potency is read from the fitted curve at half-maximal effect; % is scaled to controls: 0 for no effect and ±100 for the full control effect
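Luciferase-expressing parasites in RBCs, 2% Hct / 0.1% parasitemia final; RPMI 1640 + 0.5% Albumax; 37 C, 5% CO2, one generation; luminescence read-out, lower signal = inhibition.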
NS1 inh: qHTS Assay for Inhibitors of Influenza NS1 Protein Function | Potency, µM (top dose mostly 46.1 µM), for the others: top-dose activity, positive = more growth | 0.4% of 270,000 active | AID 2326, 2010; calls by dose curve; also: potency is read from the fitted curve at half-maximal effect; actives are rising curves; nearly all actives have a fitted effect of over 50% in size
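Growth recovery, yeast-based: influenza A NS1 expressed in S. cerevisiae causes slow growth, and suppressors are detected by OD600. The parent strain without NS1 is used as positive control.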
CHX counter: Cycloheximide Counterscreen for Small Molecule Inhibitors of Shiga Toxin; cell reporter, cycloheximide protein synthesis inhibition counterscreen; max response, %; 12% of 300,000 active; in the data active = max response mostly above about 13%, no sharp cut-off; inactive = mostly below about 14%; also: read at 38.3 µM for the half of the compounds with a filed dose; 0% is about no effect
Pf growth 96h: Primary qHTS for delayed death inhibitors of the malarial parasite plastid, 96 hour incubation | P. falciparum luciferase reporter growth, 96 h | Potency, µM (highest dose often 28.7 µM), for inactives: at the highest dose activity change, negative = inhibition, usual class: inhibitors | 6.9% of 320,000 active; also: potency is read from the fitted curve at half-maximal effect; % is scaled to controls: 0 for no effect and ±100 for the full control effect
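P. falciparum expressing integrated firefly luciferase grown in erythrocytes (2% hematocrit, 0.05% parasitemia final) with compounds for 96 hours at 37 C, 5% CO2. Growth inhibition read as loss of luminescence after adding luciferase detection reagent.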
Shiga inhibitor: A qHTS for Small Molecule Inhibitors of Shiga Toxin | 9.2% of 290,000 active | Vero cells, Shiga toxin protein synthesis inhibition reporter | inhibition, % at 38.7 µM; in the data active = inhibition mostly above about 28%, no sharp cut-off; inactive = mostly below about 43%; also: 0% is about no effect
Giardia FBPA inh: qHTS Assay for Inhibitors of Fructose-1,6-bisphosphate Aldolase from Giardia Lamblia. purified Giardia FBPA. AID 2451, 2010. A8B2U2. 0.71% of 290,000 active. Potency, µM (doses to about 59.6 µM), for inactives: top-dose activity, negative = inhibition, actives largely listed as inhibitors; also: potency is read from the fitted curve at half-maximal effect; % is scaled to controls: 0 for no effect and ±100 for the full control effect; nearly all actives have a fitted effect of over 55% in size
Target sequence (A8B2U2 whole entry, looked up): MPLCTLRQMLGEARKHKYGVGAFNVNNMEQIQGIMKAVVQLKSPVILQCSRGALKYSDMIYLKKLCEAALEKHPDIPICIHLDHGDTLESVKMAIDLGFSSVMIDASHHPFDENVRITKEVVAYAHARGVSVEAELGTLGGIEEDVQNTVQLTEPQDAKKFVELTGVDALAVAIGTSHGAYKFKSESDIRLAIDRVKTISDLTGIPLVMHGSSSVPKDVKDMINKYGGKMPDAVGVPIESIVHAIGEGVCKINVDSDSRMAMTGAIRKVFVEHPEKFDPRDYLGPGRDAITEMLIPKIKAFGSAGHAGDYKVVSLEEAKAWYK
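40 nM FBPA preincubated 10 min at RT with compound (up to 57.5 uM final), then substrate plus GAPDH/TPI/NAD/arsenate coupling and diaphorase/resazurin added. Fluorescence read after 20 min at RT, 525/598 nm.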
* marks the source's active call; other numbers are inactive results; ? = inconclusive; . = not tested or not shown; [ ] = another dose, or the depositor's remark. Unless noted, calls follow the shape of the dose curve; as a rule, active = well fitted curve in the direction sought with a large enough effect; inconclusive = small, poorly fitted or top-dose-only effect, or another doubt; inactive = no such curve, though single readings can be large; an effect the other way counts as inactive or inconclusive.

SMILES	Pf growth 48h	NS1 inh	CHX counter	Pf growth 96h	Shiga inhibitor	Giardia FBPA inh
CCOC(=O)N1CCN(C(=O)/C(=C/c2cccs2)NC(=O)c2ccc(OC)c(OC)c2)CC1	?	-5%	-7	20%	-9	.
COc1ccc(C(C)=O)cc1CC(=O)Nc1cccc(S(=O)(=O)N2CCOCC2)c1	13µM*	.	.	7.4µM*	.	.
CCC(=O)OC1CCC2C3CCc4cc(O)ccc4C3CC[C@]12C (some centres not stated)	.	.	.	.	.	-16%
CC(C)Oc1cccc(NC(=O)c2cnccc2C(F)(F)F)c1	5%	1%	-2	-3%	-2	-1%
S=C(c1ccc(Cl)cc1)N1CCOCC1	2%	-40%	-5	3%	-13	2%
COCCN(C(=O)CCC(=O)Nc1cc(C)on1)C(C(=O)NC1CCCC1)c1ccccc1C (configuration not stated)	?	-3%	-2	1%	-2	1%
COc1ccccc1CNc1ncnc2c1nnn2Cc1ccccc1	?	-14%	-5	23%	-7	4%
COc1cccc(NC(=O)c2ccc(CN3CCN(c4ccccc4)CC3)cc2)c1	12µM*	-32%	17*	41%	27*	-6%
O=C(NCCN1C(=O)S/C(=C\c2ccc(Cl)cc2Cl)C1=O)C1=COCCO1	7%	.	.	41%	.	.
CCOC(=O)CN(C(=O)COc1nc(-c2ccccc2)cc(C)c1C#N)c1cccc(OC)c1	7.4µM*	9%	1	12µM*	0	2%
COC(=O)/C=C1\SC(=Nc2ccccc2)NC1=O	2%	3%	-3	-22%	-6	-18%
O=S(=O)(NN1CCOCC1)c1cc(Cl)cc(Cl)c1O	-19%	12%	-2	1.7µM*	-3	-5%
CN1CCN(c2ncc3nc(CCc4ccccc4)c(=O)n(C4CC4)c3n2)CC1	.	.	.	.	.	-2%
O=c1[nH]c2ccccc2nc1-c1cccs1	64%	-4%	43*	61%	120*	0%
Cc1ccc(-c2nnc(/C=C/c3ccccc3)o2)cc1	112%	-23%	50*	37%	147*	-1%
CCC(=O)Nc1c(S(=O)(=O)c2ccccc2)c2nc3ccccc3nc2n1C(C)c1ccccc1 (configuration not stated)	12µM*	13%	-2	12µM*	-14	-10%
CC12CCC3C(CCC4=C(O)C(=O)CCC43C)C1CCC2=O (configuration not stated)	.	-2%	.	.	.	-2%
Cc1cc(=O)[nH]c(NN)n1	?	-6%	8	9.3µM*	9	?
C=C1CCC2C(CC2(C)C)C(=C)CC/C1=N/O (configuration not stated)	.	.	.	.	.	1%
Cc1ccc(SCC(=O)c2c(C)[nH]c3ccccc23)cc1	?	-4%	13*	-100%	35	0%
CC(C(=O)Nc1ccccn1)N1C(=O)c2ccccc2S1(=O)=O (configuration not stated)	18%	.	.	17%	.	.
CC(CO)(CO)N=Cc1cc(I)cc(I)c1O	.	-53%	.	.	.	.
C=C(C)COc1ccc(-c2ncncc2-c2ccc(Cl)cc2)c(O)c1	5.2µM*	-12%	0	2.3µM*	-11	5%
O=c1[nH]c(CN2CCN(Cc3ccc4c(c3)OCO4)CC2)nc2ccccc12	-10%	7%	8.6*	8%	-10	-11%
CCOC(=O)c1cnc2ccccc2c1Nc1cccc(C(=O)O)c1	16%	.	12	21%	22	14%
SMILES	Pf growth 48h	NS1 inh	CHX counter	Pf growth 96h	Shiga inhibitor	Giardia FBPA inh
CCc1cc[n+](/C(C(=S)Nc2cccc(C)c2)=C(/[O-])c2ccc(C)c([N+](=O)[O-])c2)cc1	?	3%	-1	0.15µM*	5	-14%
CC(C)(C)OC(=O)NCCCCCNC(=O)c1[nH]cnc1C(=O)N[C@@H](Cc1ccccc1)C(=O)OCc1ccccc1	8.3µM*	24%	-3	12µM*	-7	-26%
O=c1cc(-c2ccccc2)[nH]c2ccc(F)cc12	0.59µM*	5%	16	1.5µM*	17	-1%[136 µM]
CCOC(=O)c1c(C)[nH]c(C(=O)CSc2nc3ccccc3o2)c1C	?	-1%	5	0%	17	9%
O=C1CC(Sc2nnc(-c3ccccc3)o2)C(=O)N1c1ccccc1 (configuration not stated)	60%	-83%	22*	.	49*	0%
COc1cc2c(C(=O)N3CCN(C)CC3)c(C)n(-c3ccccc3)c2cc1Br	4.7µM*	-1%	11	1.5µM*	-5	.
Cc1nn(CC(=O)N2CCCC2)c(=O)c2nn(-c3ccccc3)c(C)c12	9%	-2%	-3	?	-5	4%
O=C(CC(C(=O)O)c1ccccc1)c1cccs1 (configuration not stated)	4%	-2%	4	?	-5	7%
O=C(CCNc1ccc(F)cc1)c1ccco1	5%	-8%	52*	?	90*	-19%
O=C1CCCC/C1=C/Nc1ccc(C(=O)O)cc1	.	-9%	30*	41%	42	-6%
O=C(CSCc1c(F)cccc1Cl)NCCSCc1ccco1	6%	-7%	7	-15%	4	-1%
CC1CCN(S(=O)(=O)c2ccc3[nH]c(=O)cc(C(=O)O)c3c2)CC1	0%	0%	1	2.9µM*	-11	2%
CCOc1cc(/C=N/NC(=O)c2cc(C3CC3)[nH]n2)ccc1O	0%	-1%	6	0%	24	1%
COc1ccc(NC(=O)Nc2cc(C(C)(C)C)on2)cc1OC	1%	-30%	-3	-9%	-17	.
O=C(NCCCl)c1ccc(OCc2ccccc2)cc1Cl	78%	.	34*	200%	66*	0%
O=C(N/N=C/c1ccccc1[N+](=O)[O-])c1ccncc1	75%	2%	21*	0.17µM*	40*	0%
c1ccc(CN2CCC(N3CCN(Cc4ccc5c(c4)OCO5)CC3)CC2)cc1	15µM*	-1%	-3	?	-6	7%
Cc1cc(C)c(OCCCNC2CCCC2)c(Br)c1	?	-3%	1	?	-4	?
O=C(NCc1ccccc1)c1cc(-c2ccco2)on1	70%	-5%	34*	0%	65*	-1%
Cc1cc(C)c(C(=O)C(C)OC(=O)Cn2cnc3c2c(=O)n(C)c(=O)n3C)cc1C (configuration not stated)	16%	.	.	37%	.	.
N=c1c2c(n(Cc3ccc(Cl)cc3Cl)c3c1CCC3)CCCC2	0.19µM*	-4%	-2	.	-3	-2%
